Platelet DG rel – platelet dense granule release activity; hit rate 0.22% among 300,000; human platelet-rich plasma, SFLLRN dense granule ATP release, luminescence; inhibition, %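 (compounds screened at 7.5 µM in platelet-rich plasma)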;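 active = mean replicate score, as percent of positive control, at or above 50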
HIF act – HIF pathway transcriptional activation. U2OS HRE-luciferase reporter, luminescence; normalized: DMSO 0%, desferrioxamine 100%. activation, % at 7.5 µM (by protocol). hit rate 0.32% among 300,000. AID 1910;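 active = mean activation of at least 10% of the iron chelator positive control signal, with at least half of replicates also reaching 10%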
Wee1 stabilizer – blocks degradation of human Wee1 kinase | P30291 | HeLa Luc-Wee1K328M stability, luciferase luminescence; 100% = proteasome inhibitor MG132 effect | reporter increase, % at 5 µM | hit rate 1.2% among 220,000 | AID 1321;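 active = activation above the mean of all tested compounds plus 3 SD, set per screening run, cut at about 8.8% in these data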;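 note: cells exposed to compound for 20 h before luminescence read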
Target sequence (P30291 whole entry K328M): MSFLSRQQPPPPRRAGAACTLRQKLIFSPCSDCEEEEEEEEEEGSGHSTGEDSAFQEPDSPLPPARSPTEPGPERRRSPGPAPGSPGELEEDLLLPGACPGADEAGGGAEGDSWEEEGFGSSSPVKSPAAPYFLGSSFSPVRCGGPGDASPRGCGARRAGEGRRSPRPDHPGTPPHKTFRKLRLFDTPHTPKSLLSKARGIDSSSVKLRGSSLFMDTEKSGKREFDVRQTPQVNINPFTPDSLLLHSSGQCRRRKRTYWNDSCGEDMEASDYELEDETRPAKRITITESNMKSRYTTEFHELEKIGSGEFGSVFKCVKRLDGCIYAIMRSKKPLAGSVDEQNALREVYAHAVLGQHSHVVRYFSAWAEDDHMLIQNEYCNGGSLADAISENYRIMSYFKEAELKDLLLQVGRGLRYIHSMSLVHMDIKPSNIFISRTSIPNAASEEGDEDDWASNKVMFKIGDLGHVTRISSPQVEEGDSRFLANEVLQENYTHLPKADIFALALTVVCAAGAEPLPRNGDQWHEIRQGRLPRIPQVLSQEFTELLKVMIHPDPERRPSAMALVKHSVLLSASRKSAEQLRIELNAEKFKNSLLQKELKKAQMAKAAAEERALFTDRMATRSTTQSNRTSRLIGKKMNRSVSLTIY
KLF5 inh – suppresses KLF5 promoter-driven expression. DLD-1 KLF5 promoter-luciferase reporter, luminescence. hit rate 0.23% among 290,000. AID 1700. inhibition, % at 5 µM;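 active = inhibition above a per-plate limit of that plate's mean compound inhibition plus 3 SD, cut at about 60% in these data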;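 note: higher means less KLF5 promoter-driven luciferase light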
aSyn UTR inh – 5' untranslated region of α-synuclein, MLPCN primary screen. alpha-synuclein 5'UTR reporter, inhibitor activity. inhibition, % (tested at 7.5 µM). hit rate 0.82% among 300,000. AID 1813; in the data active = inhibition above about 60%;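 note: H4 neuroglioblastoma cells stably carrying SNCA 5'UTR luciferase fusion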
Hits are given with their value. This is a sample that favours compounds with a hit; in the whole collection about 2.1% have one here.

`CCOC(=O)N1CCN(C(=O)C2CCC(C(=O)N3CCN(C(=O)OCC)CC3)CC2)CC1` (centres undefined) gave Wee1 stabilizer 9.5 and KLF5 inh inactive.
For COc1ccc(N=CC2=C(O)c3ccccc3C2=O)cc1 the results were Platelet DG rel 59, HIF act inactive, Wee1 stabilizer inactive, KLF5 inh inactive and aSyn UTR inh inactive.
For Cc1cccc(NC(=O)CSCC(=O)Nc2cc(Cl)ccc2N2CCN(C)CC2)c1 the results were Platelet DG rel inactive, HIF act inactive, KLF5 inh inactive and aSyn UTR inh inactive.
`O=C(CN(C(=O)CNC(=O)c1cccs1)c1ccc(F)cc1)NC1CCCC1` gave Platelet DG rel inactive, HIF act inactive, KLF5 inh inactive and aSyn UTR inh inactive.
For NC(=O)N/N=C/c1c(Sc2nnnn2-c2ccccc2)nc2ccccn2c1=O the results were Platelet DG rel inactive, HIF act inactive, Wee1 stabilizer inactive, KLF5 inh inactive and aSyn UTR inh inactive.
COc1ccc(C(=O)CCC(=O)N2CCN(c3ccc(C)cc3)C(C)C2)cc1 (centres undefined) was read as Platelet DG rel inactive, HIF act inactive, KLF5 inh inactive and aSyn UTR inh inactive.
Cc1ccc(N=Nc2ccc(O)c3ncccc23)cc1C was read as Platelet DG rel inactive, HIF act inactive, Wee1 stabilizer inactive, KLF5 inh inactive and aSyn UTR inh 73.8.
Cc1nn(-c2ccccc2Cl)c(Cl)c1/C=N/Nc1cccc(C(=O)O)c1 was read as Platelet DG rel inactive, HIF act inactive, Wee1 stabilizer inactive, KLF5 inh inactive and aSyn UTR inh 103.
For O=C(N/N=C/c1cc([N+](=O)[O-])ccc1O)c1cc(-c2ccccc2)nc2ccccc12 the results were Platelet DG rel inactive, HIF act 20, Wee1 stabilizer inactive, KLF5 inh inactive and aSyn UTR inh 81.
`CC(=O)c1ccc(NC(=O)NC2CC(=O)N(c3ccc4c(c3)OCCO4)C2)cc1` (centres undefined) gave Platelet DG rel inactive, HIF act inactive and aSyn UTR inh inactive.
Screening NC(=O)C1(c2ccccc2)OC1c1ccccc1 (centres undefined) returned Platelet DG rel inactive, HIF act inactive and aSyn UTR inh inactive.
`O=C(O)CCSc1nnc(-c2ccc3c(c2)OCO3)o1` gave Platelet DG rel inactive, HIF act inactive, Wee1 stabilizer inactive, KLF5 inh inactive and aSyn UTR inh 66.7.
Screening Cc1ccc(C(=O)N/N=C\c2ccccn2)cn1 returned Platelet DG rel inactive, HIF act inactive, Wee1 stabilizer 10.7, KLF5 inh inactive and aSyn UTR inh inactive.
For Cc1nc2cc(-c3ccccc3)sc2c(=O)n1N the results were Platelet DG rel 89.7, HIF act inconclusive, Wee1 stabilizer inactive, KLF5 inh 65.0 and aSyn UTR inh 110.7.
`COc1ccc(C2NC(=O)c3n[nH]c(C)c32)c(OC)c1` (centres undefined) gave Platelet DG rel 61.9, HIF act inactive, Wee1 stabilizer inactive, KLF5 inh inactive and aSyn UTR inh inactive.
CC(C)Cn1c(=O)c(C(=O)Nc2ccncc2)c(O)c2ccccc21 was read as Platelet DG rel inactive, HIF act inactive and aSyn UTR inh 66.
For Cc1onc(-c2ccccc2)c1NC(=O)N(Cc1ccccc1)C(C)C the results were Platelet DG rel inactive, HIF act 55, Wee1 stabilizer inactive, KLF5 inh inactive and aSyn UTR inh inactive.
`CC(=O)N1CCN(C2=NC(=O)/C(=C/c3ccc(OS(=O)(=O)c4ccccc4)cc3)S2)CC1` gave Platelet DG rel inactive, HIF act inactive, KLF5 inh inactive and aSyn UTR inh inactive.
`COc1ccc(N(CC(=O)Nc2cc(Cl)ccc2OC)S(=O)(=O)c2c(C)noc2C)cc1` gave Platelet DG rel inactive, HIF act inactive, Wee1 stabilizer inactive, KLF5 inh inactive and aSyn UTR inh 70.7.
Fc1ccc(-c2csc(Nc3ccccn3)n2)cc1 was read as Platelet DG rel inactive, HIF act inactive, KLF5 inh inactive and aSyn UTR inh inactive.
`COc1ccc(/C=C2/C(=O)N(c3nc4ccccc4s3)N=C2CSc2ccc(Cl)cc2)cc1` gave Platelet DG rel inactive, HIF act inactive, Wee1 stabilizer inactive, KLF5 inh inactive and aSyn UTR inh inactive.
For O=C(NCc1nc(-c2ccc(C(F)(F)F)cc2)no1)c1cccs1 the results were Platelet DG rel inactive, HIF act inactive, Wee1 stabilizer 9.6, KLF5 inh inactive and aSyn UTR inh inactive.
Cc1ccc(S(=O)(=O)Nc2cc(-c3ccccc3)nn2C)cc1 was read as Platelet DG rel inactive, HIF act inactive, Wee1 stabilizer inactive, KLF5 inh inactive and aSyn UTR inh inactive.

Screens (PubChem BioAssay)
